Calb FLC: C. albicans growth modulation with fluconazole; C. albicans CaCi-2 (fluconazole-resistant clinical isolate) + fluconazole, Alamar Blue growth, 48 h; growth inhibition, % (test concentration not listed); actives 0.57% (n = 300,000); AID 1979;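 active means growth inhibition above about 58% in most replicates, limit read from the data, passing the limit was not always enough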;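 further: all wells also contain fluconazole at 8 µg/ml as a sub-toxic cotreatment; 0% = median of DMSO wells and 100% = median of geldanamycin control wells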
PP1 counter: blocks human PP1-alpha phosphatase, a PP5 counter-screen; P62136; purified PP1alpha, OMFP fluorescence; inhibition, % at 6.7 µM; actives 0.9% (n = 320,000); AID 2235;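 active means inhibition above the mean inhibition of all tested compounds plus 3 SD, computed separately for each screening campaign, cut at about 15% in these data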
Target sequence (P62136 whole entry, looked up): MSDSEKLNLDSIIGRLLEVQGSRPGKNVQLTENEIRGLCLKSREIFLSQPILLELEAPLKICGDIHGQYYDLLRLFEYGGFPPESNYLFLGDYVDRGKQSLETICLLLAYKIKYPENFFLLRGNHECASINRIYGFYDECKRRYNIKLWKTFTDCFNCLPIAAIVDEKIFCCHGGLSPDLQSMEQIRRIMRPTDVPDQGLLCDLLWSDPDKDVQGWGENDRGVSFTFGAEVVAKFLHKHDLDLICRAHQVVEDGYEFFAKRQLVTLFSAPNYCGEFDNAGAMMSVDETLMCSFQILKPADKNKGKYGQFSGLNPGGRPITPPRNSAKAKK
ALR inh: human ALR oxidase inhibition via reduced H2O2; P55789; purified ALR, DTT oxidation, H2O2 HRP-luminol luminescence; inhibition, % (no concentration beside the values); actives 3.8% (n = 290,000); AID 485317;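 active means mean replicate inhibition above about 79%, with every replicate also reaching it, limit read from the data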
Target sequence (P55789 whole entry, looked up): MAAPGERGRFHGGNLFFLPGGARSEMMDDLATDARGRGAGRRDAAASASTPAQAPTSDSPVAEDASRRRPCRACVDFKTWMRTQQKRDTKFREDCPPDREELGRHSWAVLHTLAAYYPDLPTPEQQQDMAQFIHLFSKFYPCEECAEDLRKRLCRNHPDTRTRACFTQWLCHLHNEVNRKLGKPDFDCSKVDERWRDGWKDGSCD
PP5 primary: blocks human protein phosphatase 5 activity; P53041; purified PP5c, OMFP substrate fluorescence; inhibition, % at 6.7 µM; actives 0.18% (n = 320,000);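 active means inhibition above the campaign's mean inhibition across all tested compounds plus 3 SD, cut at about 9.5% in these data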;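 further: 0% = DMSO only and 100% = 100 µM cantharidin control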
CSC inhib: cancer stem cell inhibition | cancer stem cell-like cells viability, luminescence | inhibition, % at 7.5 µM | actives 1.1% (n = 300,000); in the data active means inhibition above about 75%; tested in HMLE shEcad cells
Active calls of the source: *; ? = inconclusive; nt = no result shown. Shown are actives, neighbours in structure and some others; about 5.4% of the full set was active somewhere.

SMILES	Calb FLC	PP1 counter	ALR inh	PP5 primary	CSC inhib
COc1cc(OC)c(NC(=O)CCCNC(=O)Cn2cnc3sc(C)c(C)c3c2=O)cc1Cl	1	-4	34	0	-13
CCc1noc(C)c1C(=O)OC(C)C(=O)NCc1ccc(OC)cc1 (stereo not drawn)	nt	1	nt	0	nt
CC1CN(C(=O)COC(=O)c2ccc(Cl)nc2)CC(C)O1 (stereo not drawn)	0	-3	91*	0	-7
O=C(NCCCN=C1NS(=O)(=O)c2ccccc21)c1ccc(F)cc1	8	1	-3	0	-12
C=CCNC(=S)Nc1sc2c(c1C(N)=O)CCCC2	3	-7	98*	1	21
O=C(COc1ccccc1-c1ccccc1)N/N=C/c1ccc2ccccc2c1	3	13	-15	1	100*
COc1ccc(N(CC(=O)NC2CCCC2)C(=O)Cn2nnc(-c3ccc(C)cc3)n2)cc1	14	5	-14	-1	nt
C#CCOCCOCCOCCNc1nc(N2CCOCC2)nc(N2CCN(C(=O)[C@H](Cc3cc4ccccc4[nH]3)n3cc([C@@H](N)C(C)CC)nn3)CC2)n1 (stereo partly drawn)	-10	4	-14	2	-11
CCN(CC(=O)Nc1c(F)cccc1F)C(=O)c1ccc2ccccc2n1	3	-2	-5	-1	7
O=C(CSc1nnc(-c2cnccn2)n1Cc1ccco1)c1ccc(Cl)cc1	13	6	0	5	0
O=C(N/N=C/c1ccc(COc2ccc(Br)cc2)o1)c1ccc2c(c1)OCO2	4	nt	nt	nt	nt
O=C1CSC(c2ccccc2)N1c1ccc([N+](=O)[O-])cc1 (stereo not drawn)	21	1	99*	-1	-7
COC(=O)c1cc(NCc2ccccc2F)ccc1N1CCOCC1	5	0	99*	1	2
O=C(NCc1ccc(N2CCCC2=O)cc1)c1cn(Cc2ccccc2)nn1	-2	-2	-18	0	1
O=C1C2C3C=CC(C3)C2C(=O)N1Cc1ccccc1 (stereo not drawn)	-22	-7	8	2	-2
COCCn1c(=NC(=O)CSC(C)=O)sc2cc(OC)ccc21	1	0	98*	-1	-14
CN(C)c1ccc(CNC(=O)C2CCN(S(=O)(=O)c3ccc4c(c3)CCCC(=O)N4)CC2)cc1	-6	1	98*	0	-14
CCSc1nnc(NC(=O)NC(CC)(C(F)(F)F)C(F)(F)F)s1	-18	9	nt	4	99*
CN(C)c1ccc(C2Nc3ccccc3C(=O)N2CCCN2CCOCC2)cc1 (stereo not drawn)	-8	-1	99*	1	2
O=C(c1ccco1)N1CCN(C(=O)N2CCOCC2)CC1	20	-1	-1	-2	-7
Cc1nn(-c2ccccc2)c(N2CCCC2)c1/C=N/NC(=O)c1ccccc1O	91*	3	5	6	3
CCCC(C)C(=O)Nc1nc(C)c(-c2csc(Nc3cc(Cl)ccc3C)n2)s1 (stereo not drawn)	0	12	-10	2	-4
C/C(=N\Nc1ccc(F)cc1F)c1ccc(Br)s1	102*	-2	-27	-1	0
O=C(Nc1ccc(Cn2cccn2)cc1)c1ccc(COc2ccc(Br)cc2)cc1	0	4	-4	-1	3
COc1ccc(Cc2nnc(N/N=C/c3ccc(O)cc3O)[nH]c2=O)cc1OC	-3	2	nt	3	91*
SMILES	Calb FLC	PP1 counter	ALR inh	PP5 primary	CSC inhib
CC1CCN(c2ccc(C(=O)Nc3ccc4c(c3)OCO4)cc2[N+](=O)[O-])CC1	6	2	-5	5	78*
O=C(CCl)N1CCN(S(=O)(=O)c2ccc3ccccc3c2)CC1	-4	0	-5	-1	18
CCCNC(=O)CS(=O)Cc1nc(-c2ccccc2C)oc1C (stereo not drawn)	-3	-1	99*	0	-2
CC(C)OCC(O)CSc1ccccn1 (stereo not drawn)	6	1	-3	-1	-11
COC(=O)c1[nH]c2cc(OC)ccc2c1N=CN(C)C	0	-2	88*	-1	-1
CN(Cc1cccnc1)C(=O)c1ccc2nc(Cc3ccccc3F)oc2c1	-14	1	97*	3	44
Cc1cc(SCc2ccc(Cl)cc2Cl)nc(=O)[nH]1	0	2	98*	3	62
O=[N+]([O-])c1ccc(S(=O)(=O)N2CCN(c3ccnc4cc(Cl)ccc34)CC2)cc1	-24	17*	-5	3	2
Cc1ccc(NC(=O)C(NCc2ccccn2)c2ccccc2)cc1 (stereo not drawn)	-10	-1	1	2	-11
Cc1nn(-c2ccccc2)c(Cl)c1/C=N/NC(=O)OC(C)(C)C	-2	-1	-1	4	-11
CCc1nnc(NC(=O)CSc2nnnn2C)s1	-3	-7	99*	1	-3
COc1ccc(Br)cc1CNc1ccc2[nH]c(=O)[nH]c2c1	2	-1	99*	4	-3
CCC(=O)Nc1nc(-c2ccccc2)nc(SC)c1C(C)=O	12	-1	4	-1	5
Cc1cc(C)nc(N/N=C/C2=C(O)CC(c3ccc(F)cc3)CC2=O)n1 (stereo not drawn)	-9	1	-11	2	24
Cn1c(CCNC(=O)c2ccc(Cl)cc2)n[nH]c1=S	-4	0	96*	-1	-2
Cc1nn2c(COc3ccc(NC(=O)c4ccccc4Cl)cc3)nnc2c2ccccc12	2	5	-18	2	90*
COC(=O)c1ccc(OC(=O)CCS(=O)(=O)c2ccc(C)cc2)cc1	-1	-3	96*	-4	-9
Cn1cc(CN2CCC(C(=O)Nc3cccc(-c4cscn4)c3)CC2)cn1	-9	-1	-29	2	3
Cc1ccc(-c2nnc(N3CCC(C)CC3)c3ccccc23)cc1	65	6	-5	3	7
Cc1ccc(N2C(=O)CC(SCC(=O)Nc3ccc(S(N)(=O)=O)cc3)C2=O)cc1 (stereo not drawn)	-4	-2	99*	2	1
O=C(N/N=C/c1ccc(Cl)cc1Cl)c1ccc2nc[nH]c2c1	?	6	nt	1	-2
O=C(O)c1cccc(Cn2c(Cl)c(/C=N/NC(=O)c3ccc(O)cc3)sc2=O)c1	-6	-5	1	1	-13
Cc1nnsc1C(=O)NNc1ccc(Cl)cc1	-21	-2	-16	3	7
CC1=CC2=C(OC1N(C)C)c1cccc3cccc(c13)C2=O (stereo not drawn)	96*	3	-11	0	27
CN1CCN(C(=O)C2=C[C@@H](C3CCCCC3)C[C@@H](OCc3ccc(CO)cc3)O2)CC1	-18	-2	0	-2	-1
CC(=O)Nc1ccc(S(=O)(=O)NNc2cccc(C)c2)cc1	-17	1	99*	0	13
Cc1nnc(NC(=O)CSc2ncnc3c2cnn3-c2ccccc2C)s1	85*	-3	-5	3	-1
CC(C)C(C(=O)NC(C)(C)C)N1C(=O)c2ccccc2C1=O (stereo not drawn)	2	-1	-11	-8	-7
Cc1sc(NC(=O)/C=C/c2ccc3c(c2)OCO3)nc1-c1ccccc1	4	1	-7	-1	108*

Assay outcomes deposited in PubChem BioAssay by several laboratories.
